Experimental data: PubChem BioAssay (EPA / NIEHS)
Results filed as inconclusive are left out. Calls of active or inactive are those of the source. Rule for the calls, unless noted: active = hit-call score of the fitted dose curve at least 0.9, where 1 is the maximum; inactive = score below 0.9.

Assays:
[1] = ATG_PXRE_CIS: Attagene CIS-FACTORIAL HepG2 Assay for human Pregnane X Receptor Element (PXRE) (AID 2282957); settings: HepG2 Attagene CIS-FACTORIAL PXRE reporter, mRNA; actives raise or lower the signal
Method in brief: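 Multiplexed cis-reporter assay in transiently transfected human HepG2 cells; 24 h chemical exposure. Reporter transcripts quantified by RT-PCR with fluorescent labeling and capillary electrophoresis.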

[2] = ATG_PPRE_CIS: Attagene CIS-FACTORIAL HepG2 Assay for human Peroxisome Proliferator-activated Response Element (PPRE) (AID 2282958); settings: HepG2 PPRE cis-element reporter, Attagene transcription factor profiling; actives raise or lower the signal
Method in brief: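 HepG2, transient MRTU transfection (cis promoter elements, endogenous TFs). 24 h dosing. RNA → oligo(dT) RT → PCR → 6-FAM primer extension → HpaI digest → CE. Bidirectional fit vs DMSO.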

[3] = ATG_RORE_CIS: Attagene CIS-FACTORIAL HepG2 Assay for human RAR-related Orphan Receptor Element (RORE) (AID 2282959); settings: HepG2 Attagene cis-factorial RORE reporter, mRNA; actives raise or lower the signal
Method in brief: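 Transient MRTU transfection of human HepG2 liver cells (FuGene 6); 24 h compound exposure; TriZol RNA, oligo(dT) RT, PCR, FAM labeling, HpaI cut, CE fragment analysis. DMSO = negative control/baseline.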

[4] = ATG_Sox_CIS: Attagene CIS-FACTORIAL HepG2 Assay for human SRY-box transcription factor (SOX) (AID 2282960); settings: HepG2 Attagene cis-factorial SOX reporter, mRNA; actives raise or lower the signal
Method in brief: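 Endogenous factor activity in human liver HepG2 cells carrying transfected cis-regulated reporter units. RNA taken 24 h post-dose, reverse-transcribed, PCR-amplified and sized by capillary electrophoresis. Gain or loss of signal fitted relative to DMSO.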

[5] = target: Transcription factor Sp1 (Homo sapiens) (UniProt P08047); test: ATG_Sp1_CIS: Attagene CIS-FACTORIAL HepG2 Assay for human Specificity Protein 1 (Sp1) (AID 2282961); settings: HepG2 Sp1 cis-reporter transcription, actives raise or lower the signal
Method in brief: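 Transient MRTU-transfected HepG2, 24 h compound exposure. Total RNA → oligo(dT) RT → PCR of reporter → 6-FAM primer extension → HpaI digest → CE. Endpoint fitted both directions vs DMSO.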

[6] = ATG_SREBP_CIS: Attagene CIS-FACTORIAL HepG2 Assay for human Sterol Regulatory Element Binding (SREBP) (AID 2282962); settings: HepG2 Attagene cis-factorial SREBP reporter, mRNA; actives raise or lower the signal
Method in brief: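 Transfected HepG2 (cis-regulated reporter library, endogenous TFs) → compound 24 h → total RNA → oligo(dT) RT → reporter-specific PCR → FAM primer extension, HpaI cut → CE fluorescence. Fit bidirectional vs DMSO.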

[7] = target: Signal transducer and activator of transcription 3 (Homo sapiens) (UniProt P40763); test: ATG_STAT3_CIS: Attagene CIS-FACTORIAL HepG2 Assay for human Signal Transducer and Activator of Transcription 3 (STAT3) (AID 2282963); settings: HepG2, Attagene cis-factorial STAT3 reporter transcription; actives raise or lower the signal
Method in brief: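 HepG2 cells transiently transfected with cis-element-driven multiple reporter transcription units; after 24 h chemical exposure, reporter mRNA measured by RT-PCR, 6-FAM primer-extension labelling, HpaI digestion and capillary electrophoresis. Bidirectional fitting versus DMSO baseline.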

[8] = ATG_TA_CIS: Attagene CIS-FACTORIAL HepG2 Assay for human TA Basal Promoter (AID 2282964); settings: HepG2 Attagene CIS-factorial TA basal promoter reporter; actives raise or lower the signal
Method in brief: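 Read-out: fluorescent reporter-transcript fragments resolved by capillary electrophoresis after RT-PCR and HpaI digestion. Source: HepG2 cells carrying transiently transfected multi-reporter cis constructs, treated 24 h. Endpoint fitted bidirectionally relative to DMSO.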

[9] = ATG_TAL_CIS: Attagene CIS-FACTORIAL HepG2 Assay for human TAL Basal Promoter (AID 2282966); settings: HepG2 Attagene cis-factorial TAL promoter reporter; actives raise or lower the signal;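 note: background control endpoint measuring basal TAL promoter reporter mRNA not a specific factor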
Method in brief: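 Steps: transfect HepG2 with multiple reporter transcription units; dose 24 h; isolate RNA, reverse-transcribe, PCR-amplify, label with 6-FAM, digest with HpaI; resolve by capillary electrophoresis. Bidirectional fitting against DMSO baseline.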

[10] = ATG_TGFb_CIS: Attagene CIS-FACTORIAL HepG2 Assay for human Transforming Growth Factor (TGF) (AID 2282967); settings: HepG2 Attagene CIS TGFb reporter, mRNA transcription; actives raise or lower the signal
Method in brief: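 Transient MRTU transfection of HepG2 (FuGene 6). Dose 24 h. TriZol RNA, oligo(dT) RT, PCR, 6-FAM primer extension, HpaI cut, CE. Bidirectional fit, DMSO = baseline.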

[11] = ATG_VDRE_CIS: Attagene CIS-FACTORIAL HepG2 Assay for human Vitamin D Receptor Element (VDRE) (AID 2282968); settings: HepG2 VDRE cis-reporter transcription, actives raise or lower the signal
Method in brief: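 HepG2 cells transiently transfected with cis-element reporter units, dosed 24 h; reporter mRNA measured by RT-PCR, 6-FAM labeling, HpaI digestion and capillary electrophoresis. Activity fitted bidirectionally against DMSO baseline.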

[12] = target: Estrogen receptor (Homo sapiens) (UniProt P03372); test: ATG_ERa_TRANS: Attagene TRANS-FACTORIAL HepG2 Assay for human Estrogen Receptor alpha (ERa) (AID 2282970; active = hit-call score of the fitted dose curve at least 0.9, where 1 is the maximum); settings: HepG2 Attagene TRANS ERa GAL4 reporter, mRNA
Method in brief: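 Multiplexed cell-based reporter format in HepG2: chimeric ERa-Gal4 protein drives GAL4-UAS reporter transcription. Fluorescent reporter mRNA quantified by capillary electrophoresis 24 hours after dosing; endpoint fitted as signal gain against DMSO.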

[13] = target: Steroid hormone receptor ERR1 (Homo sapiens) (UniProt P11474); test: ATG_ERRa_TRANS: Attagene TRANS-FACTORIAL HepG2 Assay for human Estrogen-Related Receptor alpha (ERRa) (AID 2282971; active = hit-call score of the fitted dose curve at least 0.9, where 1 is the maximum); settings: HepG2 Attagene TRANS reporter, ERRa transactivation
Method in brief: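 Signal gain relative to DMSO for an ERRa-Gal4 chimeric receptor, read as reporter mRNA by RT-PCR/capillary electrophoresis. Human HepG2 liver cells, transient multiplex reporter transfection, 24 h chemical exposure.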

[14] = target: X-box-binding protein 1 (Homo sapiens) (UniProt P17861); test: ATG_Xbp1_CIS: Attagene CIS-FACTORIAL HepG2 Assay for human X-box Binding Protein 1 (XBP1) (AID 2282972); settings: HepG2 XBP1 cis-element reporter, Attagene multiplex; actives raise or lower the signal
Method in brief: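 HepG2, transient MRTU transfection (cis-promoter driven), 24 h compound exposure. Total RNA → oligo(dT) RT → PCR → 6-FAM labeling → HpaI cut → CE. Bidirectional fit vs DMSO.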

[15] = ATG_M_19_TRANS: Attagene TRANS-FACTORIAL HepG2 Assay for M19 Transcription Factor (Internal Marker) (AID 2282974; active = hit-call score of the fitted dose curve at least 0.9, where 1 is the maximum); settings: HepG2 Attagene TRANS-FACTORIAL M19 internal marker reporter
Method in brief: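 Fluorescence of 6-FAM-labelled reporter cDNA fragments, separated by capillary electrophoresis, served as the readout. These derived from HepG2 cells carrying transfected GAL4-UAS reporter units after 24 h dosing, with DMSO as negative control.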

[16] = target: Estrogen-related receptor gamma (Homo sapiens) (UniProt P62508); test: ATG_ERRg_TRANS: Attagene TRANS-FACTORIAL HepG2 Assay for human Estrogen-Related Receptor gamma (ERRg) (AID 2282977; active = hit-call score of the fitted dose curve at least 0.9, where 1 is the maximum;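 note: hits increase reporter signal over DMSO so potencies reflect activators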); settings: HepG2 Attagene TRANS reporter, ERRg transactivation
Method in brief: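 HepG2 cells transiently transfected with multiplexed GAL4-UAS reporter units and chimeric NR-Gal4 constructs were exposed to test chemicals for 24 h. Reporter mRNA was measured by RT-PCR, 6-FAM primer extension, HpaI digestion and capillary electrophoresis; gain-of-signal versus DMSO.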

[17] = target: Glucocorticoid receptor (Homo sapiens) (UniProt P04150); test: ATG_GR_TRANS: Attagene TRANS-FACTORIAL HepG2 Assay for human Glucocorticoid Receptor (GR) (AID 2282978; active = hit-call score of the fitted dose curve at least 0.9, where 1 is the maximum;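 note: activators score as hits since higher reporter transcript over DMSO is fitted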); settings: HepG2 Attagene TRANS GR reporter, mRNA transcription
Method in brief: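 Fluorescent capillary-electrophoresis quantitation of reporter mRNA is the readout, taken 24 h after dosing human HepG2 cells carrying transiently transfected GAL4-UAS reporter units activated by chimeric NR-GAL4 fusions; activity scored as induction over DMSO.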

[18] = target: Nuclear receptor subfamily 1 group I member 3 (Homo sapiens) (UniProt Q14994); test: ATG_CAR_TRANS: Attagene TRANS-FACTORIAL HepG2 Assay for human Constitutive Androstane Receptor (CAR) (AID 2282969; active = hit-call score of the fitted dose curve at least 0.9, where 1 is the maximum;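 note: activators raise reporter mRNA above DMSO so AC50 marks induction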); settings: HepG2 Attagene TRANS-FACTORIAL CAR reporter
Method in brief: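 HepG2 cells transiently transfected with multiplexed GAL4-UAS reporter units expressing chimeric NR-Gal4 proteins; compound exposure 24 h. Reporter mRNA measured by RT-PCR, 6-FAM labelling, HpaI digestion and capillary electrophoresis; gain-of-signal fitted against DMSO baseline.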

[19] = ATG_GAL4_TRANS: Attagene TRANS-FACTORIAL HepG2 Assay for GAL4 (Internal Marker) (AID 2282976; active = hit-call score of the fitted dose curve at least 0.9, where 1 is the maximum); settings: HepG2 Attagene TRANS GAL4 internal marker reporter
Method in brief: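 Liver HepG2 line bearing multiplexed GAL4-UAS reporter constructs; 24 h chemical treatment. Transcripts were quantified as fluorescent fragments on capillary electrophoresis after RT-PCR and HpaI cut, with activity fitted upward from DMSO.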

[20] = ATG_TCF_b_cat_CIS: Attagene CIS-FACTORIAL HepG2 Assay for human T-Cell-Factor with beta-catenin (TCF/b-cat) (AID 2282965); settings: HepG2 TCF/beta-catenin cis-reporter transcription, actives raise or lower the signal
Method in brief: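 In this cis-format system, transfected HepG2 cells report endogenous transcription factor activity. Readout after 24 h exposure is reporter transcript abundance from RT-PCR and capillary electrophoresis, analysed for gain or loss of signal versus DMSO.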

Measured: AC50

Transcription factor Sp1 (Homo sapiens), sequence (P08047 whole entry, looked up): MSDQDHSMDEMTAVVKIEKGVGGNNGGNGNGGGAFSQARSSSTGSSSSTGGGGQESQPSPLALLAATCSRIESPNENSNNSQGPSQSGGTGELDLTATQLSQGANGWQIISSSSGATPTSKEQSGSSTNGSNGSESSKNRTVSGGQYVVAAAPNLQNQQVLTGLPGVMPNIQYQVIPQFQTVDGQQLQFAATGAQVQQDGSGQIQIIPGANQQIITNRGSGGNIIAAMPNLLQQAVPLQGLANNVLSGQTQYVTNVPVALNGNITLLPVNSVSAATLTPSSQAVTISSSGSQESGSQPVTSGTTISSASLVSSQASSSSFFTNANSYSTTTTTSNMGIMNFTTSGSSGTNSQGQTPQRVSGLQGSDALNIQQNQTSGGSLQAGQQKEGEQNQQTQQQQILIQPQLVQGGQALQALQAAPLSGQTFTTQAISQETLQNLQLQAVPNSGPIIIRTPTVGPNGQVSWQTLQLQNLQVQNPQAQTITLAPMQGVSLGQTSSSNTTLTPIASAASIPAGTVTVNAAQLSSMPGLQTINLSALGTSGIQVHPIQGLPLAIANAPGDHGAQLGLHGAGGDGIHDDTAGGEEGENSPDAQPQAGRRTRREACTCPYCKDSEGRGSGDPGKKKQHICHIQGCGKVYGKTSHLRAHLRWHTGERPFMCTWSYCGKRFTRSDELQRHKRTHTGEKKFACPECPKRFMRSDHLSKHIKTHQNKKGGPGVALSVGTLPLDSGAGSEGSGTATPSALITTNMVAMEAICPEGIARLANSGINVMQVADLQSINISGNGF
Signal transducer and activator of transcription 3 (Homo sapiens), sequence (P40763 whole entry, looked up): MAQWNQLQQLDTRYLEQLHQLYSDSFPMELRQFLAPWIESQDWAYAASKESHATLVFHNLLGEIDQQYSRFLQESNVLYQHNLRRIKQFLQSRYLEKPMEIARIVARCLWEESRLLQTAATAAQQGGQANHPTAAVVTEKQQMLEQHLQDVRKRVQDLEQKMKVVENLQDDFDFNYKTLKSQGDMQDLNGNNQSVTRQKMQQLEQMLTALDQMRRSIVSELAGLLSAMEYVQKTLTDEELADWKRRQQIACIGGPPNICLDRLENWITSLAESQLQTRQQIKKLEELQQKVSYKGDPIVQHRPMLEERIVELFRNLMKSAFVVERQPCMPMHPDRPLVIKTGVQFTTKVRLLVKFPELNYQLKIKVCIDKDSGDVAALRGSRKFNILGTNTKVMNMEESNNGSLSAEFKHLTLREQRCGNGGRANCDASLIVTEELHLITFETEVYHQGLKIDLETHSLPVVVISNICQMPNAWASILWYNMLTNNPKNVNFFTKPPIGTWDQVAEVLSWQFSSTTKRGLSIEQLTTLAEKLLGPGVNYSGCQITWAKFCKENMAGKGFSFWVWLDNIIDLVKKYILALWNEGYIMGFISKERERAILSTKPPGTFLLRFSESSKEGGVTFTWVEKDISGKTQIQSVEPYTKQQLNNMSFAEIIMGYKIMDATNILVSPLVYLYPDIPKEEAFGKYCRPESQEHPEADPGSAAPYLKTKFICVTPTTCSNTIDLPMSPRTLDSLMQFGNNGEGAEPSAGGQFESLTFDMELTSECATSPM
X-box-binding protein 1 (Homo sapiens), sequence (P17861 whole entry, looked up): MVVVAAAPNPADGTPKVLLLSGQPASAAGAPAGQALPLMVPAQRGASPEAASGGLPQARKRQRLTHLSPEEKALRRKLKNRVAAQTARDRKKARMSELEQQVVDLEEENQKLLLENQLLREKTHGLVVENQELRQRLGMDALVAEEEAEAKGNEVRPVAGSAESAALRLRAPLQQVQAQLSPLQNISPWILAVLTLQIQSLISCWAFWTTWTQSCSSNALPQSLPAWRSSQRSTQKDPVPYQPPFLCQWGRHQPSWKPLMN
Steroid hormone receptor ERR1 (Homo sapiens), sequence (P11474 whole entry, looked up, the tested form may be a part): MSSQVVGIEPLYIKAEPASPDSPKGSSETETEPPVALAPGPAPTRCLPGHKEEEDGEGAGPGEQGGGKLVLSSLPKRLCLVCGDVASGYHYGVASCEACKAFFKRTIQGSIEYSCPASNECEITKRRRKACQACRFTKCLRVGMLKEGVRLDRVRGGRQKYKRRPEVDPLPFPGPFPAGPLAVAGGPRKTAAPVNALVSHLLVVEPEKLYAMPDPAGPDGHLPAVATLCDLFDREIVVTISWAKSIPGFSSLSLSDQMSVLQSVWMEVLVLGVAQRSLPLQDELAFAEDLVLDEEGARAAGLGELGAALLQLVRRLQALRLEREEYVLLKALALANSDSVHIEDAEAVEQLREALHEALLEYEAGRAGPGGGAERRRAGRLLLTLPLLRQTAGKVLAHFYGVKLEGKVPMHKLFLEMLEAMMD
Glucocorticoid receptor (Homo sapiens), sequence (P04150 whole entry, looked up, the tested form may be a part): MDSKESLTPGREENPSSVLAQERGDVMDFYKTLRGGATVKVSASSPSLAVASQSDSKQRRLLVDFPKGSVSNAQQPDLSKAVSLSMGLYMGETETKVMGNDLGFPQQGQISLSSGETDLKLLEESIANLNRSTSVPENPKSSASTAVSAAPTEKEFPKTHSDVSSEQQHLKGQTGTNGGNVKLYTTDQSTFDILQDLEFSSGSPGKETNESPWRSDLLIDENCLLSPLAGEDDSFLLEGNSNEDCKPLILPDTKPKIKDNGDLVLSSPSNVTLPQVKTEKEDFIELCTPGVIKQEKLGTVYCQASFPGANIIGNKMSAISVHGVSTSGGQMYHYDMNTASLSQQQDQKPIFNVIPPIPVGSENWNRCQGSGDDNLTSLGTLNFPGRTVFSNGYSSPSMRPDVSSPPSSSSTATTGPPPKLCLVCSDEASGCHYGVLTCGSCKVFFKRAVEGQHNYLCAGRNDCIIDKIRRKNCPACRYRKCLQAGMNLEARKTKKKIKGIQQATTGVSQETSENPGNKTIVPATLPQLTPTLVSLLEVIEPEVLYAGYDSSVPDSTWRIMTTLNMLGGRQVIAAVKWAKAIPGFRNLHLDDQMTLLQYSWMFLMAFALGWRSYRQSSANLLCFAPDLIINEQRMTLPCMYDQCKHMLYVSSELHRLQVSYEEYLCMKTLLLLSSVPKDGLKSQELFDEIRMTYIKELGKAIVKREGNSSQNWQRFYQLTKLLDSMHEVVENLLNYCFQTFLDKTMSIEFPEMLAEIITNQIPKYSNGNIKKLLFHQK
Nuclear receptor subfamily 1 group I member 3 (Homo sapiens), sequence (Q14994 whole entry, looked up, the tested form may be a part): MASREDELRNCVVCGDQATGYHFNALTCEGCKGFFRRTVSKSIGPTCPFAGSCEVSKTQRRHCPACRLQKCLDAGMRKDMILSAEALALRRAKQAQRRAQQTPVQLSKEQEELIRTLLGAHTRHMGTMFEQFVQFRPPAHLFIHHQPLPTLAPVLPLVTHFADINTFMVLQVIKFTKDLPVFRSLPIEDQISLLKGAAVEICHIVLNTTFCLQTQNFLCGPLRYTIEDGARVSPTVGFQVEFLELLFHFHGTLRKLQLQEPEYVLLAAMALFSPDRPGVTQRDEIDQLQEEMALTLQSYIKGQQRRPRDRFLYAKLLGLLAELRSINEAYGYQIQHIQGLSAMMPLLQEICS
Estrogen receptor (Homo sapiens), sequence (P03372 whole entry, looked up, the tested form may be a part): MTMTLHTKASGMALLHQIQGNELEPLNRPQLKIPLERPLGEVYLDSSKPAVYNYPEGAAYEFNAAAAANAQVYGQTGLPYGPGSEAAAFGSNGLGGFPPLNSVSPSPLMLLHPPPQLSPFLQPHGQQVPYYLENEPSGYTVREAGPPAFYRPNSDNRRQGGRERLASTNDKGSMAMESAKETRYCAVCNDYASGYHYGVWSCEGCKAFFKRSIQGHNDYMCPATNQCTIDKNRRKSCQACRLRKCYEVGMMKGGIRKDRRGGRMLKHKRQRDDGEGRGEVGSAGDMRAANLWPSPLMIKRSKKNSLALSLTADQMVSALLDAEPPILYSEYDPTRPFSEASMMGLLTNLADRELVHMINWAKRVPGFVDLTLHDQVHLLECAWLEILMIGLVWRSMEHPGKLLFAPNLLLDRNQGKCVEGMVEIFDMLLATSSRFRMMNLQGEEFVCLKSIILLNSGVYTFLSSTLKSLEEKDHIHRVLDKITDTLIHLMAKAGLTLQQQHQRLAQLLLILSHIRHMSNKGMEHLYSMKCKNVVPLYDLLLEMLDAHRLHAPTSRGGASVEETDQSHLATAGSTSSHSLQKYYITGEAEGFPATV
Estrogen-related receptor gamma (Homo sapiens), sequence (P62508 whole entry, looked up, the tested form may be a part): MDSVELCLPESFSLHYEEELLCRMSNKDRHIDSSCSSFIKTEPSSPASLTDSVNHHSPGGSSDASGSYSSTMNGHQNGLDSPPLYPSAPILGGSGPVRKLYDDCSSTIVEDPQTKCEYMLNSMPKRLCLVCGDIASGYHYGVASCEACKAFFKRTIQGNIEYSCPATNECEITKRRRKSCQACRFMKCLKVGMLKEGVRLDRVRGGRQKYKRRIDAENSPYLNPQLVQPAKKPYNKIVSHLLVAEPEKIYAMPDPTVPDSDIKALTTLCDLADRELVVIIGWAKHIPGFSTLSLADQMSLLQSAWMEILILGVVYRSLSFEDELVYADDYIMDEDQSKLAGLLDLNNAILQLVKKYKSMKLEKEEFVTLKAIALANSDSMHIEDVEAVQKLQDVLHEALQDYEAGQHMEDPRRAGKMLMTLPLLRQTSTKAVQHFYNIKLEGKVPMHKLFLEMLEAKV

Nc1ccc(N=Nc2ccccc2)cc1
active: [1] 57.7 µM | [2] 77.9 µM | [3] 40.7 µM | [8] 52.2 µM | [9] 100 µM | [11] 54 µM | [12] 33 µM | [14] 73.9 µM
not listed: [18] | [19] | [20]
inactive: all other assays above

N#CC(Br)(Br)C(N)=O
active: [1] 100 µM | [6] 169 µM
not listed: [12] | [13] | [16] | [17] | [18] | [19] | [20]
inactive: all other assays above

CC(C)(C)OOC(=O)c1ccccc1
inactive: [2] | [3] | [4] | [5] | [6] | [7] | [8] | [9] | [10] | [11]
active: [1] 100 µM | [14] 150 µM

CC(C)N(Cc1ccccc1)C(=O)C(C)(C)C
active: [1] 1.24 µM
not listed: [12] | [13] | [16] | [17] | [20]
inactive: all other assays above

Nc1ccc(Oc2ccc(N)cc2)cc1
not listed: [11] | [12] | [15] | [19] | [20]
inactive: all other assays above

CCOc1cccc(C2(N3CCN(c4ccccc4)CC3)CCC(C)CC2)c1 (centres undefined)
not listed: [2] | [13] | [15] | [16] | [17] | [18] | [20]
inactive: all other assays above

c1ccc(N=Nc2ccccc2)cc1
not listed: [2] | [12] | [15] | [16] | [20]
inactive: all other assays above

c1ccc2c(c1)oc1ccccc12
not listed: [2] | [3] | [12] | [13] | [15] | [16]
inactive: all other assays above
